Results from PubChem BioAssay AID1347426 (Functional Genomics Laboratory (NCATS/FGL), 2020).
Hit rate of the full screen: of about 31,000 sequences, about 1,400 (4.5%) were called active. The full list was thinned out, with actives kept by preference. Values without a mark were called inactive.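 How the source made its calls: active means median seed-adjusted z-score above 1 or below -1; inactive means the rest.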

Test: Novel Modifiers of Survival Motor Neuron (SMN) Protein: Gene Identification via Genome-wide siRNA Screen;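 further: luminescence tracks full-length SMN protein made from the SMN2 reporter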
Conditions: HEK293T SMN2-luciferase reporter, siRNA knockdown, 72 h; actives lie on both sides
In short: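 Steps: spot 1 pmol siRNA, add Lipofectamine RNAiMax in serum-free DMEM, seed HEK293T SMN2–luciferase reporter cells; incubate 72 h at 37 °C; add ONE-Glo; normalize luminescence to control siRNA, log10, MAD. Candidates: |MAD| > 1.0.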

Sequence	median seed-adjusted z-score
CAACAUAUCUGCACAGGUATT against FLVCR2	-0.336
CCCUGGAUGUCCUAUCUGATT against SLC2A1	-0.349
CCACUACCCUGAGAACUUUTT against TOP3B	-1.11 (active)
GGCAGUGUUUAUUUACUAUTT against RHBDL2	0.0701
GAACCAGGAGAGAAUAGAATT against PDGFRL	0.0203
CAGUGAGGCUGUUCUCGAATT against LIMCH1	0.125
CGAGAGUAAUUUGAAGAAUTT against SIGMAR1	-1.4 (active)
GAAGAAACCUUGACAAAAATT against KHDRBS3	0.0681
CAUUCAAUCCGGACCAUUUTT against CYP2J2	0.00659
CCUCACACUUGAUUCAGUUTT against RPP38	0.07
UCUUCUAAAUACUUCCUAATT against GJC3	-0.137
CACUAGUUUUGUUAGCGAATT against ATP13A4	-1.09 (active)
AGGGCACAUUCACCAGUGATT against GCG	-1.18 (active)
GUCUUUAGCUGACCUGAAUTT against DMD	-0.626
CGAUGGUAUUGACUAAGUUTT against HSPA1L	-1.27 (active)
GGAGAUACAUCACCGAGAATT against ELMO3	-0.0898
GCCCAGAAGUUUAGGGAAATT against TAP1	-0.506
GAGACUGUGCAGAUGUAUATT against ANGPT1	0.289
UAUGGGCUCUUGAACCAAATT against MTNR1B	-0.393
CUCUCUAUAUUGAAACCAATT against CHN1	2.1e-05
GCUUAUCUCGGCAAUCAAATT against PAPPA2	-0.173
AGGUGAAUAUUGACCACUUTT against RGS5	0

Sequence	median seed-adjusted z-score
CAUCCAUUUGUCUUGCAAATT against GTF2F2	-1.14 (active)
GCCCAACAGUCAUUCAACATT against CHMP5	0
CCUUCAUAGUCAACAGCAATT against MGC16703	0.55
CGCUUAAGCCUUCCAACAATT against POLR2A	-3.81 (active)
GCAGUACGGAAGCUACCGATT against SS18L1	-0.174
GCAUAACUGUAGACUACAATT against ADAM32	1.75 (active)
GAGUGGAAAUUUCACCUAUTT against IFNAR2	-0.219
GCACGGAAUUUGAACAGUATT against SOX17	-0.46
CACUUGCACAGAUACCCUUTT against COLEC12	-1.04 (active)
AGCUCAUAGCUGACCCAGATT against ZC3H3	-0.622
GGACAGAUCUGCAAAGAGATT against CETP	0
GAACUGUCGGCGGAACAUUTT against MFAP3L	1.03 (active)
CGACUUGCUAAGCUACAUATT against MAOA	0.665
AGAUAGAAAUUGACUUUGATT against BRD3	0.633
CCACGUCACCAGUACUAUATT against UBA1	1.34 (active)
CAAUGUUCCUCUACCUCUATT against MAL2	-0.604
CGGCUGAUGUUCUCGAAUUTT against BRD3	0.633
AAGCAUAAUUUGUACAGCUTT against NMNAT1	0.22
CAUCAAUGAGGUAUACUAUTT against DYRK1B	0.29
CCAAGAAGAUCAGCACCUUTT against GPR26	-1.33 (active)
CAGACGUGAUGACAAGAUUTT against S100A7	-0.253
GGACCUCAAAGUUGUCUAUTT against AP1S1	-1.04 (active)

Sequence	median seed-adjusted z-score
GAAUCAGAAUACGUAGGAATT against PCDHA2	0.803
GAAGCUUACAGAUUCGAUATT against CNTNAP2	-0.196
AGCUCACCAGAGAAAUUUUTT against CHDH	0.0241
GACUAUUCCUGAUCCUUAUTT against AGBL2	-0.796
GCCCAACAAGUGUACGUUUTT against GLIS3	-0.00906
GCAAGAUCCCAAAUCAGCATT against ADAT1	0.404
AACCCAUCGUUCCAUAUUATT against PPOX	0.519
GCAGUUCGGCAGUAUCUGUTT against PSMD6	-1.03 (active)
CCAUCCUGGAAAUACCCUATT against SERPINA12	-0.382
GCUACAACGGAAACAAUCATT against MSTN	-0.639
GCAGUAUAUUACAAACAAATT against NAT2	-0.0495
GCCUCCCAGAUGAUCGUCATT against SLC6A13	0.267
CAACCAACAUUUACAUAUUTT against OPRK1	-1.08 (active)
GGACUUACACUCUUAGGAATT against MAOB	0
CCUCAGUUGGAGUUUCUAATT against TBCEL	0.567
AAGAUGCUCUCCCACCUAATT against POLD4	0.225
UGGAGUAAAUGAUAAGAUATT against TRIM45	-0.0974
GGACCUUUUUGUUAAGUCATT against RASD1	0.674
GAACAUUGGUUCUUAGAGATT against MKRN2	0
GUGUGGAUCUGUGGACUCATT against CRB2	0
CUUGGAUACAGAUACGUUUTT against TLK1	-0.0133
CAUGUUCACUGCUACCGAUTT against LPP	-0.103

Sequence	median seed-adjusted z-score
GGAAAGGAAUGGUCACGAATT against ZNF321	-0.642
AGCCUGAAAGUAUCCGUAATT against CLTA	0.243
UGAUAUCGGCUACGUCAAATT against NAGK	0.446
CCAACAUCGAGUCCCUCAATT against SLC29A3	-0.0626
GGGUCAUCCGAGAUUCUCATT against DLG5	0.467
GCAGCAAAGGAAACCUAAATT against KLRC3	0.833
AGACACCUCCUAGGACUAUTT against MZF1	0.215
GAAUCUGGUGGGCCCUUUATT against POFUT2	-0.86
GGAGAAAUCAGCUACAGGATT against SRD5A2	0.185
CUACCAUUUUCAUCGAGGATT against FREM3	-0.565
CAGUUAUGUUCUACGCAGATT against KCND2	-0.245
UCCACUGCCCAAUAAAUAUTT against PYDC1	-1.44 (active)
AGCUUGAAAUCUCAUGGAATT against SPINK5L2	0.482
CAAUACGAUUGGGACAUUATT against UXS1	0.25
GGUUGGUCUCCUCUUCAUATT against PSMD10	0.265
UCAUGAACAUUGUCAAUGATT against ADAMTS2	-0.338
UCCUCAAGAGUUCACCUAUTT against FCRL2	-0.294
GCCCAUCACCUCUUCAUGATT against RAMP1	-0.031
GCACUCAUGUCAUACUGAATT against LIPA	0.535
AGUGCAUGGUUGCAGCUGATT against RNF144A	-0.185
CGAUUUGAAGGUCCAUAUATT against DNAJC2	-0.0357
GGAGAAAGAAUGACGAGAATT against TGFBR2	0.8

Sequence	median seed-adjusted z-score
GUCUAAAUCUCGUUCCAAATT against SRrp35	-0.0574
GGAUGAUGUGCGUAACAGATT against HAO1	0.421
GGAUACUCUGAUGAAGAUATT against GNAQ	-1.23 (active)
GUUUCACCAUCGUUCGUGATT against PROKR2	0.328
GGUGAAAGGUCAGAUCUAATT against ZNF436	0.00767
GAUAAUGGAAGGUGAAUUUTT against PMS2L3	0.175
AGGCAUAUCUUGAAGAACATT against CIP29	-1.18 (active)
CAAGAAUCAUUAAUACAAATT against CCL2	0.651
AACUCUUCAGGUGAAGAUATT against SLC8A2	0
GGAUUAACAUAUGAUGACATT against ADAM18	-0.913
GGCAGGAAGUCAAACCUAUTT against KLK2	0.0716
CAAGACCGAGAGAACAAUATT against ENOX1	0.0694
GCUCAACACUCAUCAAACATT against ZNF774	-0.0834
CCAAGCAAAUAGUAGAAGATT against CYLC1	0.177
GGAGACAAGCACAAGCUGATT against S100B	0.862
GCAAGAUUAGACAUACUGATT against PSMC6	-0.578
GCCUAUCCUAGAACCAUCATT against KLK14	-0.0998
CAAUUCUUGUCAUUUGAAATT against SLC25A19	-0.104
CAAGGACAACUCAAACUUATT against PRKACA	-0.137
GGAUCUCACAGGUUCCGUUTT against LARS2	0.25
GGCACGUUCUGAUCCAGAUTT against ACADM	0.127
